Hits are enriched below; roughly 27% of the tested compounds scored in any of these assays.
CYP2C19 activ – activators of human cytochrome P450 2C19; P33261; AID 1025; recombinant CYP2C19, luciferin-H EGE luminescence; stronger effect = higher value; 0 = fully inhibited enzyme, 1 = untreated enzyme; 96,000 tested, under 10 active; activation factor at 5 µM;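 active = activation factor of at least 2 at 5 µM in the primary screen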
Target sequence (P33261 whole entry, looked up): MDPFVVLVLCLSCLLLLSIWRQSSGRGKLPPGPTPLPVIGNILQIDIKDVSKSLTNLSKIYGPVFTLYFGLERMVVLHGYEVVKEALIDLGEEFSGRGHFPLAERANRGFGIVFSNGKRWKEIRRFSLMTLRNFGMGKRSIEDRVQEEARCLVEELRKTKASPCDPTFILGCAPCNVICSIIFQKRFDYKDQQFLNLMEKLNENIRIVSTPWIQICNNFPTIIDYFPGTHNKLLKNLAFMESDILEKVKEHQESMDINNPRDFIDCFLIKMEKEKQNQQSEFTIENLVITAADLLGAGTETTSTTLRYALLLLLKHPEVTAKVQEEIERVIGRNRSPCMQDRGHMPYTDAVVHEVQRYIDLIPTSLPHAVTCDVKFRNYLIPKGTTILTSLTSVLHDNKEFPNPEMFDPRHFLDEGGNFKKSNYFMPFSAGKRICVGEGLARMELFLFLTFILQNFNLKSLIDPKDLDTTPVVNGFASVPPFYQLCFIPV
Cav32 inh – human Cav3.2 channel inhibition, primary screen. Cav3.2-expressing cells, Fluo-4 calcium fluorescence FDSS; stronger effect = lower value. B-score at 10 µM. 100,000 compounds, 4% hits. AID 449739;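 active = single-dose well whose peak fluorescence ratio is a statistical outlier from its plate by either plate-standardised score or position-corrected B-score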
CYP2C19 inh – blocks human cytochrome P450 2C19; P33261; CYP2C19 Supersomes, luciferin-H EGE luminescence, 30 min; inhibition, % at 5 µM; 96,000 compounds, 21% hits;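 active = CYP2C19 inhibition above a set limit at 5 µM in the primary screen, cut at about 50% in these data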
CYP2C9 inhib – inhibitors of human CYP2C9 | CYP2C9 Supersomes, luciferin-H conversion, luminescence | inhibition, % at 5 µM | 96,000 compounds, 20% hits;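 active = blocking of liver enzyme CYP2C9 beyond about 50% at 5 µM, limit read from the data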
CYP2C9 act – activators of human CYP2C9 | P11712 | recombinant CYP2C9, luciferin-H conversion, luminescence; stronger effect = higher value; factor 1 = untreated enzyme, 0 = blocked | activation factor at 5 µM | 96,000 compounds, 1.4% hits | AID 1024;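 active = activation factor of 2 or more for CYP2C9 at a 5 µM dose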
A number is an active result; 0 = inactive; - = not tested or not shown.

SMILES	CYP2C19 activ	Cav32 inh	CYP2C19 inh	CYP2C9 inhib	CYP2C9 act
CSc1nsc(SCC(=O)N2CCCc3ccccc32)n1	0	0	99	80	0
COC(=O)c1cccc(C(=O)Nc2ccc(C)cc2)n1	0	-	0	0	0
CCOc1ccc(S(=O)(=O)N(C)c2ccc(OCC(=O)Nc3ccc4[nH]c(=O)[nH]c4c3)cc2)cc1	0	0	0	78	0
O=C(NCc1cccnc1)NC1(C(F)(F)F)Oc2ccc(Cl)cc2O1 (stereo unspecified)	0	0	90.7	58.1	0
CNc1nc(-c2ccccc2)nnc1C(F)(F)F	0	0	0	0	4.1
Cc1ccc(P(=Nc2ccccc2)(N2CCOCC2)N2CCOCC2)o1	0	0	0	0	0
COc1ccccc1C(=O)Nc1c2c(nn1-c1cccc(C)c1C)CS(=O)(=O)C2	0	0	0	0	0
COc1cccc(N2CCN(C(=O)CCn3c(=S)[nH]c4cc5c(cc4c3=O)OCO5)CC2)c1	0	-	0	0	0
CC(C)Oc1cccc(C(=O)Nc2ccc(CN3CCOCC3)cc2)c1	0	0	0	0	0
CCOC(=O)c1sc(NC(=O)CSc2nc3c(c(=O)n2-c2ccc(C)cc2)SCC3)c(C(=O)OCC)c1C	-	0	-	-	-
CC(C)(C)NC(=O)NC(=O)COC(=O)c1ccco1	0	0	0	0	0
Cc1ccccc1OCc1nc2ccccc2c(=O)n1N	0	0	53	50	0
CCOC(=O)c1[nH]c2ccc(OC)cc2c1NS(=O)(=O)c1ccc(OC)cc1OC	0	0	57	67	0
O=C(/C=C/c1ccco1)NCC1CCCO1 (stereo unspecified)	0	-	0	0	0
Cc1c(NS(=O)(=O)CC23CCC(CC2=O)C3(C)C)c(=O)n(-c2ccccc2)n1C (stereo unspecified)	0	0	55	0	0
Cc1cc(Nc2ccc(Cl)cc2)n(-c2cccc(Cl)c2)n1	0	0	99	98	0
Cc1ccc(CNC(=O)CCCC(=O)O)cc1	0	0	0	0	0
CCCNC(=O)c1ccccc1NS(=O)(=O)c1ccc2c(c1)OCCO2	0	0	0	0	2
COc1ccc(CC(NC(C)=O)C(=O)N2CCN(C(=O)N(C(C)C)C(C)C)CC2)cc1 (stereo unspecified)	0	0	0	0	0
CCOC(=O)c1sc(NC(=O)CSc2nnnn2-c2ccc(C)cc2)c(C(=O)OCC)c1C	0	0	0	80	0
CC(Sc1ccc2c(c1)OCCO2)C(=O)Nc1ccc2c(c1)OCO2 (stereo unspecified)	0	0	100.3	90.5	0
c1ccc(-c2nc3nonc3nc2-c2ccccc2)cc1	0	-	66	0	0
Cc1onc(-c2ccccc2)c1-c1nc2ccccc2c(=O)o1	0	0	50.9	0	0
COc1cc2c(cc1NC(=O)c1cccc(Br)c1)CCCC2	0	0	0	0	0
CCCCNc1nc2ccccc2n1CC(=O)N1CCc2ccccc2C1	0	0	58	0	0
SMILES	CYP2C19 activ	Cav32 inh	CYP2C19 inh	CYP2C9 inhib	CYP2C9 act
Cn1c(C(=O)NCc2ccccn2)cc2c(=O)n3ccccc3nc21	-	0	-	-	-
COc1ccc([C@@H]2C[C@@H](c3ccccc3)Oc3cc(OC)cc(OC)c32)cc1	-	0	-	-	-
CCn1cnc2sc(-c3ccccc3)cc2c1=O	0	0	0	71.0	0
COC(=O)C1=C(C)N(C)C(C)=C(C(=O)OC)C1c1ccc(C(=O)OC)cc1	0	0	97	92	0
O=C(Cn1cnnn1)Nc1ccccc1Cc1ccccc1	-	0	-	-	-
CN(CC(=O)Nc1cccc2c1CCCC2)S(=O)(=O)c1ccccc1	0	0	0	0	2.3
Cc1nn(Cc2c(F)c(F)c(F)c(F)c2F)c(C)c1NC(=O)c1cccc(COc2ccc(Cl)cc2)c1	0	-5.29	0	0	0
Cc1onc(-c2c(Cl)cccc2Cl)c1C(=O)NCCN1CCOCC1	0	0	0	0	0
CCC(=O)N(CCc1ccccc1)Cc1cc2cc3c(cc2[nH]c1=O)OCO3	0	0	0	0	0
N#CC1=C(Nc2ccc(Br)cc2)CCC1	0	0	0	0	0
CCC(=O)Nc1ccccc1C(=O)OCC(=O)c1ccc2ccccc2c1	0	0	90	69	0
COc1cccc(-n2c(SCC(=O)NCc3ccco3)nnc2-c2c[nH]c3ccccc23)c1	0	0	65.9	59.0	0
Cc1cc2ccccc2nc1SCC(=O)N1c2ccccc2CC1C (stereo unspecified)	0	0	0	0	0
O=C(CSc1nc(-c2ccc(F)cc2)cs1)N1CCOCC1	0	0	69	0	2.1
O=c1cc(CSc2nnc(-c3ccco3)o2)c2ccccc2[nH]1	0	0	0	0	0
Cc1cc(NC(=O)CSc2nnc(Nc3ccccc3)s2)no1	0	-	0	0	0
CN(Cc1ccccc1)C(=O)NC1CCCCC1	-	0	-	-	-
Cc1cc(N2CCOCC2)nc(NCc2ccccc2)n1	0	0	74	0	0
O=C(NN1C(=O)/C(=C/c2cccnc2)SC1=S)C(c1ccccc1)c1ccccc1	0	0	0	82	0
O=C1c2ccccc2NC(c2ccc3c(c2)OCO3)N1O (stereo unspecified)	0	0	0	0	0
O=C(COc1ccccc1Cl)N1CCCC1	0	0	0	0	0
CC(=O)SCC(=O)N=c1sc2cc(F)ccc2n1C	0	-6.21	0	0	0
O=C(NC1CCCCC1)N1CCN(C(c2ccccc2)c2ccccc2)CC1	0	0	0	0	0
CCC(=NCc1ccco1)c1c(C(F)(F)F)[nH]n(-c2nc3ccccc3s2)c1=O	0	0	64	70	0
CC(C)CCn1c(N2CCc3ccccc3C2)nc2c1c(=O)[nH]c(=O)n2C	-	0	-	-	-
SMILES	CYP2C19 activ	Cav32 inh	CYP2C19 inh	CYP2C9 inhib	CYP2C9 act
O=C(CCCOc1ccccc1)Nc1ccncc1	0	0	99	97	0
CC(Oc1ccccc1)C(=O)N1CCC2(CC1)Oc1ccc(F)cc1C(=O)C21CC(c2cccnc2)=NO1 (stereo unspecified)	-	0	-	-	-
Cn1ccnc1SCC(=O)c1cc2ccccc2o1	0	0	59	0	0
O=C(CCCn1c(=S)[nH]c2cc3c(cc2c1=O)OCO3)N1CCN(c2ccccc2F)CC1	0	0	0	0	0
COC(=O)c1cc(COC(=O)c2cccnc2SC)oc1C	0	0	0	0	0
CCNC(=O)CCCOc1ccc(Cl)cc1Cl	0	0	83	0	0
COc1ccc(NC(=O)N2c3ccccc3CC2C)cc1OC (stereo unspecified)	0	0	0	66	0
CCCCC(=O)NN(C)c1nc(-c2ccccc2)nnc1C(F)(F)F	0	0	78	0	0
CCOC(=O)c1sc2nc3n(c(=O)c2c1C)CCCCC3	0	0	74.4	57.3	0
